From PubChem
NALP1 yeast inh = NALP1 inflammasome inhibitors in reconstituted yeast, colorimetric, S. cerevisiae, triplicate retest; S. cerevisiae NALP1/ASC/caspase-1 growth, X-gal OD620, 72 h; AID 2071, 2009; inhibition, % at 10 µM; actives 0.61% (n = 280,000); in the data active = inhibition mostly above about 24%, no sharp cut-off; inactive = mostly below about 32%
p-CIP stab down = p/CIP-EGFP fusion destabilizers, primary screen, fluorescence, F442A cells | Q05BA5 | 16 h | decrease of EGFP signal, % at 10 µM | actives 0.01% (n = 290,000);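 active = EGFP signal decrease of at least 30% at 10 µM or well 3 SD below plate mean, unless failing retest; inactive = the rest, including hits failing retest or dose response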
HSF1 activator = HSF-1 activators, primary screen, NIH3T3-HGL cells, MG132 stress, luminescence, single point; NIH3T3-HGL HSF-1 luciferase reporter, 8 h; 100% = twice DMSO control signal; activation, % at 9 µM; actives 1.7% (n = 300,000);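 active = mean replicate activation of at least 50% with a set share of replicates each reaching 50%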;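 note: 0% = median of the neutral control wells and 100% = twice that signal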
HSF1 inh = HSF1 inhibitors in luciferase reporter cells, primary screen, cell-based, NIH3T3, luminescence; NIH3T3-HGL HSE-luciferase, MG132-induced, luminescence 8 h; hits give low values; activity change, negative = inhibition, % at 7.5 µM (by protocol); actives 0.77% (n = 300,000); AID 2098, 2009;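 active = more than half of replicate wells show activity change below -50%, luminescence cut by over half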;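 note: luciferase reports HSF-1 transcriptional activity via heat shock element; 0% = median of DMSO wells and -100% = zero luminescence signal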
Hsp70 activator = Hsp70 transcriptional activators, primary screen, cell-based, HeLa, Hsp70 promoter luciferase, luminescence, 10 µM; HeLa Hsp70 promoter luciferase reporter; scaled: vehicle 0, proteasome-inhibitor control 100%; activation, % at 10 µM; actives 0.04% (n = 200,000); AID 1203, 2008;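 active = activation above the mean across all tested compounds plus 3 SD, cutoff set per campaign, cut at about 5.5% in these data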;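 note: 100% = MG132 at 30 µM as the positive control and 0% = DMSO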
HSP90 refold inh = HSP90 inhibitors, primary screen, cell lysate, luminescence; Heat shock protein HSP 90 (rabbit reticulocyte lysate; luciferase refolding); Rabbit reticulocyte lysate, luciferase refolding luminescence, 3 h; inhibition, % at 5.6 µM; actives 0.91% (n = 290,000); AID 1789, 2009;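 active = inhibition above the screen-wide mean plus 3 SD, computed separately per campaign, cut at about 16% in these data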;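 note: 0% = DMSO wells and 100% = 60 µM geldanamycin wells; inhibitors lower the luminescence because luciferase stays unfolded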
Starred values were filed as active, the others as inactive; ? = inconclusive; / = no result shown; ! = a repeat was not active. A selection: hits, their analogues and other compounds. The true share with any hit is near 3.8%.

SMILES	NALP1 yeast inh	p-CIP stab down	HSF1 activator	HSF1 inh	Hsp70 activator	HSP90 refold inh
Cc1noc2ncnc(Oc3cc(Cl)ccc3Cl)c12	20.9*	12.0	20.6	15.2	-0.1	-3.5
Cc1ccc(OCCN2CCN(c3nc(NCc4ccco4)c4ccccc4n3)CC2)cc1	73.0*	-0.4	-6.4	0.0	-0.1	0.7
CCC(CC)c1nnc(NC(=O)c2ccc3ccccc3n2)s1	22.5	2.3	52.9*	14.4	0.3	0.7
Cc1ccnc(NC(=O)CCN2C(=O)c3ccccc3S2(=O)=O)n1	/	/	32.2	3.2	/	/
Cc1ccccc1NS(=O)(=O)c1ccc(C(=O)NCCCN2CCCC2=O)cc1	/	/	-4.2	0.1	/	/
S=c1[nH]nc(-c2cccc(Cl)c2)n1/N=C/c1ccc(-c2ccccc2Br)o1	-7.9	-0.3	-0.5	-2.7	/	-0.8
CN(C)S(=O)(=O)N(CC(=O)Nc1ccccc1F)c1ccccc1	8.9	-2.5	5.5	-2.2	-0.1	0.5
CC(C)NC(=O)[C@H]1N2C(=O)c3ccccc3C2SC1(C)C (stereo partly drawn)	-1.7	-19.0	13.0	-0.7	/	-2.6
CCn1c(C)c(C)c2cc(C(=O)NC3CCCCCC3)ccc21	16.1	-12.3	8.7	3.2	/	4.4
O=C(COC(=O)c1ccc2c(c1[N+](=O)[O-])C(=O)c1ccccc1C2=O)NC1CC1	3.6	-17.6	124.1*	92.4	0.0	2.1
CC(C)c1onc(C(=O)N2CCN(C(c3ccccc3)c3ccccc3)CC2)c1[N+](=O)[O-]	25.9	9.2	-62.0	-56.8*	-0.4	5.6
O=C(CSc1ncnc2c1nnn2Cc1ccccc1)NC1CCCCC1	5.7	-18.3	80.2*	66.2	/	-1.1
Nc1c(-c2ccc(Cl)cc2)cnc2c(-c3ccc(F)cc3)cnn12	8.3	6.3	6.5	4.3	/	-3.0
COC(=O)c1ccc(NC(=O)c2ccc(F)cc2)o1	-7.1	6.7	-0.1	-0.1	-0.5	0.6
Cc1cccc(C)c1NC(=O)C(C)N1CCCCC1 (stereo not drawn)	-10.1	0.6	-10.5	-14.8	/	0.3
Cc1ccc(N(CC2=NCCN2)c2cccc(O)c2)cc1	8.6	-8.0	-74.6	-71.8*!	-0.1	-0.7
c1ccc(N2CCN(c3nc4cc5c(cc4s3)OCO5)CC2)cc1	37.2	-4.5	71.9*	48.0	0.3	0.7
Cc1ccc(-c2nn[nH]n2)cc1	23.0	-5.2	?	2.6	-0.3	2.1
CCC1=[N+](CC(=O)c2ccc(C)cc2)CCn2cccc21	6.7	-12.6	50.9*	32.1	-0.1	-1.3
Cc1oc(-c2cccc(Cl)c2)nc1CS(=O)(=O)CC(=O)NC1CC1	-11.8	-18.6	57.1*	24.5	/	-1.3
O=Cc1cccc(OC(=O)c2ccc(Cl)cc2Cl)c1	4.8	-2.9	64.1*	26.6	-0.4	-1.1
COc1ccc(C(=O)CC(=O)C(=O)Nc2cc(OC)c(OC)c(OC)c2)cc1	3.2	0.6	77.2*	42.7	/	0.3
CSc1ccc(/C=C(/NC(=O)c2ccco2)C(=O)N2CCCCC2)cc1	6.5	2.3	1.6	2.5	/	-3.3
Cc1cccc(NC(=O)Cn2nnc3ccccc32)c1	6.5	-7.7	22.5	10.8	-0.3	-0.9
Cc1ccc(C(=O)N/C(=C\c2cccc([N+](=O)[O-])c2)C(=O)NC(Cc2ccccc2)C(=O)O)cc1 (stereo not drawn)	5.8	1.7	-10.8	-2.8	/	-6.1
SMILES	NALP1 yeast inh	p-CIP stab down	HSF1 activator	HSF1 inh	Hsp70 activator	HSP90 refold inh
Cc1ccc2nc3c(cc2c1)c(NC(=O)C(C)(C)C)nn3CC(C)C	4.3	-7.2	6.8	0.3	/	-2.1
O=S(=O)(c1cccc(C(F)(F)F)c1)N1CCC(c2cc(-c3cccc4ccccc34)n[nH]2)CC1	36.7*	-2.3	19.9	-1.8	-0.4	3.8
Fc1ccc(/C=N/NC(=S)Nc2ccc(Cl)cc2)cc1F	10.6	3.2	56.1*	33.6	0.8	-7.0
Cc1ccc2c(c1)sc1nc(=O)ccn12	2.2	-5.1	-17.4	0.1	/	-1.1
C#CCOCCOCCOCCNc1nc(N2CCN(C(=O)C(Cc3cc4ccccc4[nH]3)n3cc(C(N)Cc4ccc(O)cc4)nn3)CC2)nc(N2CCN(C(=O)C(Cc3cc4ccccc4[nH]3)n3cc(C(N)Cc4ccc(O)cc4)nn3)CC2)n1 (stereo not drawn)	7.3	-18.4	-21.7	-5.5	0.0	23.0*
CC(C)(C)c1cc(C(=O)NCCN2CCCC2)cc(C(C)(C)C)c1	108.0*	-1.5	28.6	4.8	-0.1	1.7
COc1ccccc1NC(=O)C1CCN(C(=O)NCc2ccccc2)CC1	6.0	-4.8	-3.4	-2.4	/	-0.9
CCOc1cc(CNCC2CCCN2CC)cc(Cl)c1OC (stereo not drawn)	12.1	-14.0	-81.2	-73.7*	0.2	1.1
Cc1cnc(NC(=O)Cc2c[nH]c3ccccc23)s1	4.2	9.6	13.6	16.4	0.1	2.2
O=C(CN1C(=O)CCSc2ccc(S(=O)(=O)N3CCCC3)cc21)Nc1ccccc1	9.7	3.8	3.4	1.6	/	-0.1
CCS(=O)(=O)c1ccc(O)c(NC(=O)c2cc(OC)c(OC)c(OC)c2)c1	12.4	12.1	3.0	-0.1	-0.3	-5.2
CC1(C)Cc2nc(NC3CCCCC3)c(C#N)cc2CO1	-7.2	-3.4	3.0	1.3	-0.2	-4.6
Nc1cc(=O)[nH]c(SCC(=O)NNC(=O)c2ccccc2)n1	/	/	14.0	-0.7	/	/
CN1C(=O)C(C)(C)c2cc(S(=O)(=O)N3CCC(C(=O)NCc4ccc(Cl)cc4)CC3)ccc21	13.7	-0.5	65.6*	37.3	/	9.3
COc1cc(NC(=O)CNC(=O)Cn2ccc3ccccc3c2=O)cc(OC)c1OC	13.3	-0.1	0.9	1.7	/	0.7
COc1ccc2nc(SCc3cccc(C)c3)nc(C)c2c1	31.3	-11.3	94.8*	48.2	0.0	-2.8
O=C(Nc1cnccn1)c1ccc(F)cc1Cl	18.3	-17.9	-38.7	-25.0	/	-2.3
Cc1cccc(NC(=O)CSc2ncnc3sc(C)cc23)c1	13.7	9.2	-3.1	3.2	/	1.5
CC(C)Nc1nnc(Sc2ccc(Cl)cc2[N+](=O)[O-])s1	7.7	-21.4	-59.6	-50.4*	-0.1	-3.8
Cn1nc(C(=O)Nc2cccc(S(N)(=O)=O)c2)c2ccccc2c1=O	40.4*	-4.8	-2.4	9.3	/	2.1
CCOc1ccc(N2CSC(=S)N(c3ccc(OCC)cc3)C2)cc1	-3.3	-26.6	-70.9	-64.7*	/	1.2
